Results on 29 molecules are retold here after PubChem BioAssay (NCATS).

Assay [1] can be described thus: qHTS of pediatric cancer cell lines to identify multiple opportunities for drug repurposing: Primary screen for TC32 cells (AID 1347089). Note: nearly all actives have a fitted effect of over 60% in size. The method, boiled down:
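A viability screen of TC32 cells was run over 48 h, with primary MIPE doses spanning 0.78 nM–46 µM and NPC doses 0.59 nM–46 µM. ATP luminescence (CellTiter-Glo) served as the read-out.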

Assay [2] can be described thus: qHTS of pediatric cancer cell lines to identify multiple opportunities for drug repurposing: Primary screen for DAOY cells (AID 1347090). Note: nearly all actives have a fitted effect of over 55% in size. In outline:
(§1)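 Eight- or eleven-point concentration series, 48 h treatment at 37 degrees C in growth media; readout CellTiter-Glo luminescence. Potency and efficacy were taken from the concentration-response curves.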
(In general: In qHTS, concentration-response curves come from the screen itself.)

Assay [3] in a line: qHTS of pediatric cancer cell lines to identify multiple opportunities for drug repurposing: Primary screen for SJ-GBM2 cells (AID 1347091). The method, boiled down:
as §1

A short description of assay [4]: qHTS of pediatric cancer cell lines to identify multiple opportunities for drug repurposing: Primary screen for A673 cells (AID 1347092). Note: nearly all actives have a fitted effect of over 45% in size. In outline: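 Titration-based qHTS on A673 cells: MIPE compounds spanned 11 points (0.78 nM to 46 µM final), NPC compounds 8 points (0.59 nM to 46 µM final). Viability after 48 h was measured by ATP luminescence.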
Assay [5] in a line: qHTS of pediatric cancer cell lines to identify multiple opportunities for drug repurposing: Primary screen for SK-N-MC cells (AID 1347093). The method, boiled down: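 Metabolically active cells were quantified by ATP-dependent luminescence (CellTiter-Glo, 15 min at room temperature) following 48 h treatment. Cells had been plated at 500-1,000 per well and settled for 5 h beforehand.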

Assay [6] is described as follows: qHTS of pediatric cancer cell lines to identify multiple opportunities for drug repurposing: Primary screen for BT-37 cells (AID 1347094). The method, boiled down:
(§2)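 Viability was measured as metabolically active cells after 48 hours of treatment, read by CellTiter-Glo luminescence. Compounds were tested at multiple final concentrations, giving concentration-response curves.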

A short description of assay [7]: qHTS of pediatric cancer cell lines to identify multiple opportunities for drug repurposing: Primary screen for NB-EBc1 cells (AID 1347095). The method, boiled down:
as §2

Assay [8] is described as follows: qHTS of pediatric cancer cell lines to identify multiple opportunities for drug repurposing: Primary screen for U-2 OS cells (AID 1347096). Note: nearly all actives have a fitted effect of over 50% in size. The method, boiled down: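 Cells (500-1,000/well) in growth media were settled 5 h at 37 degrees C, then given compounds for 48 h. Viability was read as CellTiter-Glo luminescence. Primary runs used MIPE at 11 points (0.78 nM-46 µM) and NPC at 8 points (0.59 nM-46 µM); follow-ups used 11 points.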

Assay [9] can be described thus: NS1 protein of Zika virus - qHTS assay to identify small molecule inhibitors in human HEK 293 cells (AID 1347053). Note: nearly all actives have a fitted effect of over 55% in size. In outline: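 Read-out is a two-antibody TR-FRET for ZIKV NS1, normalized between uninfected cells and infected cells. Compound added 1 h before MR766 infection at MOI 0.5; human HEK 293 cells incubated 24 h, 37 C.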
Assay [10] can be described thus: qHTS of pediatric cancer cell lines to identify multiple opportunities for drug repurposing: Primary screen for Saos-2 cells (AID 1347097). Note: nearly all actives have a fitted effect of over 40% in size. In outline:
as §2

A short description of assay [11]: qHTS of pediatric cancer cell lines to identify multiple opportunities for drug repurposing: Primary screen for SK-N-SH cells (AID 1347098). Note: nearly all actives have a fitted effect of over 65% in size. In outline: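 Cells (500-1,000/well) rested 5 h, then received compounds for 48 h; metabolically active cells were measured by CellTiter-Glo luminescence. Final concentrations spanned up to 46 µM (MIPE, 11-point) or 0.59 nM-46 µM (NPC, 8-point) in primary screens, 11-point in follow-ups.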

Results filed as inconclusive are left out. The source made the active and inactive calls. Calls come from the whole dose curve; as a rule, active = well fitted curve in the direction sought with a large enough effect; inconclusive = small, poorly fitted or top-dose-only effect, or another doubt; inactive = no such curve, though single readings can be large; an effect the other way counts as inactive or inconclusive.
Potency is the fitted concentration of half-maximal effect.

As for `CN1CC(=O)N2C(Cc3c([nH]c4ccccc34)[C@H]2c2ccc3c(c2)OCO3)C1=O` (stereo partly specified), the Potency entry in assay [1], in [2], in assay [3], in assay [4], in [5] and in assay [6] was “inactive” each time. The Potency result in assay [7] and in assay [8] was “inactive” in each case.

As for `CC(O)=C(C#N)C(=O)Nc1ccc(C(F)(F)F)cc1`, the Potency in [9] was 13.2 µM (active); in assay [4] it was 18.7 µM (active); in assay [5], 4.69 µM (active); in assay [7] it was 4.18 µM (active). Besides, the Potency entry in assay [8] is “inactive”.

As to `Oc1cc(O)cc(C=Cc2ccc(O)c(O)c2)c1`, the Potency result in assay [2], in assay [3] and in [8] was “inactive” each time. The Potency in assay [4] was 18.7 µM (active); in assay [5] it was 5.26 µM (active); in [7] it was 4.18 µM (active); in [10] it was 5.26 µM (active).

Consider `Cc1cccc2c1CC[C@H](CN1CCC(c3c(Cl)cccc3Cl)CC1)C[C@@H]2O`, for which the Potency result in [2], in assay [3], in assay [7] and in [11] was “inactive” in each case. Moreover, the Potency is 9.35 µM (active) in assay [5] and 30.6 µM (active) in [6].

`Cc1nn(Cc2ccccc2Cl)c(C)c1CN(C)CC(O)COc1ccc(Cl)cc1` (stereo unspecified): the Potency entry in [9], in assay [8] and in assay [10] was “inactive” each time. In addition, the Potency in [5] was 1.87 µM (active); in assay [11], 24.1 µM (active).

`Cn1cnc(-c2cc3nccc(Oc4ccc(NC(=S)NC(=O)Cc5ccccc5)cc4F)c3s2)c1`: the Potency result in [1] is “inactive”. Further, the Potency was 0.0469 µM (active) in [3], 29.6 µM (active) in [4], 16.6 µM (active) in assay [10] and 21.5 µM (active) in assay [11].

With `CO[C@H]1/C=C\O[C@@]2(C)Oc3c(C)c(O)c4c(O)c(c(C=NN5CCN(C6CCCC6)CC5)c(O)c4c3C2=O)NC(=O)C(C)=CC=C[C@H](C)[C@H](O)[C@@H](C)[C@@H](O)[C@@H](C)[C@H](OC(C)=O)[C@H]1C`, the Potency in [1] is 0.523 µM (active); in [2] it was 0.296 µM (active); in assay [4], 0.0296 µM (active); in assay [5], 0.0059 µM (active); in assay [6] it was 0.001 µM (active); in assay [7], 0.001 µM (active). The Potency in assay [8] is 2.35 µM (active); in assay [10], 0.0935 µM (active); in assay [11], 0.0961 µM (active). Besides, in assay [3], the Potency entry was “inactive”.

Regarding `CNc1nc(-c2ccc3c(N)n[nH]c3c2)cc(N2C[C@@H](C(=O)NC3CCCCC3)CC[C@@H]2C)n1`, in assay [1], the Potency result is “inactive”. Also, the Potency in assay [3] is 23.5 µM (active); in [5], 4.18 µM (active).

With `O=C1NC(=O)C(=Cc2ccc(-c3ccc(F)cc3O)o2)S1`, the Potency result in assay [9] was “inactive”. In addition, the Potency in assay [5] is 23.5 µM (active); in [7], 5.26 µM (active).

`CCN1CCC(n2cc(CNc3cc(Cl)c4ncc(C#N)c(Nc5ccc(F)c(Cl)c5)c4c3)nn2)CC1`: the Potency in [3] is 18.7 µM (active); in assay [4], 14.8 µM (active); in [6], 24.3 µM (active); in assay [7] it was 23.5 µM (active); in assay [10] it was 14.8 µM (active). For the same molecule, in [8], the Potency result was “inactive”.

Regarding `O=C(Nc1cccc2c(=O)cc(-c3nn[nH]n3)oc12)c1ccc(OCCCCc2ccccc2)cc1`, the Potency entry in [1], in assay [2] and in assay [8] was “inactive” each time.

With `Cc1nc(NC(=O)N2CCC[C@@H]2C(N)=O)sc1-c1csc(C(C)(C)C)n1`, in [9], the Potency result was “inactive”. Moreover, the Potency in assay [4] is 2.96 µM (active); in assay [5], 0.235 µM (active); in [7] it was 4.69 µM (active); in assay [10], 11.8 µM (active); in assay [11], 15.2 µM (active).

Turning to `COc1cc2c(cc1Cc1cccc(Cl)c1F)c(=O)c(C(=O)O)cn2[C@H](CO)C(C)C`, the Potency entry in assay [1] and in [11] was “inactive” each time. In addition, the Potency in assay [6] was 13.7 µM (active).

In the case of `Cc1cc(OCCCS(C)(=O)=O)cc(C)c1-c1cccc(COc2ccc3c(c2)OC[C@H]3CC(=O)O)c1`, the Potency entry in assay [1] and in [11] was “inactive” in each case. Moreover, the Potency in assay [2] is 18.7 µM (active); in [3], 26.4 µM (active); in assay [10] it was 33.2 µM (active).

For `COC1CCC(C(=O)c2ccc3nc4c(cc3c2)CCCO4)CC1` (stereo unspecified), the Potency entry in [1], in [2] and in assay [8] was “inactive” each time. The Potency in assay [3] was 18.7 µM (active); in assay [4], 23.5 µM (active).

In the case of `NC(=O)c1nnn(Cc2cc(Cl)c(C(=O)c3ccc(Cl)cc3)c(Cl)c2)c1N`, the Potency entry in assay [1] and in assay [8] was “inactive” each time. Besides, the Potency is 23.5 µM (active) in [5], 23.5 µM (active) in assay [10] and 30.4 µM (active) in [11].

As to `CN[C@@H]1CN(c2ccc3c(=O)c(C(=O)O)cn(-c4nccs4)c3n2)C[C@@H]1OC`, the Potency in assay [1] is 12.8 µM (active); in assay [2] it was 8.12 µM (active); in [4], 8.12 µM (active); in assay [5] it was 1.29 µM (active); in [6], 3.35 µM (active); in assay [7] it was 0.407 µM (active). The Potency in [11] was 9.37 µM (active). For the same molecule, the Potency entry in [8] and in [10] was “inactive” throughout.

For the molecule `Nc1nc(Cl)nc2c1ncn2[C@@H]1O[C@H](CO)[C@@H](O)[C@H]1F`, the Potency in assay [1] is 0.0234 µM (active); in [2], 0.0372 µM (active); in assay [4], 0.0296 µM (active); in assay [6], 0.0485 µM (active); in assay [7] it was 0.001 µM (active). Besides, the Potency entry in [8] is “inactive”.

As for `O=S(=O)(NCCNCC=Cc1ccc(Br)cc1)c1cccc2cnccc12`, the Potency in assay [3] is 11.8 µM (active); in [4], 11.8 µM (active); in [7], 16.6 µM (active); in assay [10], 16.6 µM (active); in assay [11] it was 19.2 µM (active).

For the molecule `Clc1ccc(COC(Cn2ccnc2)c2ccc(Cl)cc2Cl)c(Cl)c1` (stereo unspecified), the Potency in assay [3] is 18.7 µM (active); in assay [4], 23.5 µM (active). Moreover, the Potency result in [11] is “inactive”.

Take `CC(C)C[C@H](NC(=O)c1cc2ccccc2s1)C(=O)N1CCN(C(=O)[C@H](CO)NS(=O)(=O)c2ccc(Cl)cc2Cl)CC1`: the Potency result in assay [1] was “inactive”. In addition, the Potency in assay [3] was 18.7 µM (active); in [4], 23.5 µM (active); in assay [7] it was 26.4 µM (active); in [10] it was 14.8 µM (active).

`CCCCc1ccc(NS(=O)(=O)c2ccc(C)c(C(=O)N3CCN(c4cccc(C)c4C)CC3)c2)cc1`: the Potency result in [1] and in assay [8] was “inactive” throughout. Besides, the results for the Potency in assay [3] and in [5] were 20.9 µM (active) and 23.5 µM (active), respectively.

With `O=C(c1ccc(C=Cc2n[nH]c3ccccc23)cc1)N1CCNCC1`, the Potency in assay [1] was 4.66 µM (active); in assay [5], 1.18 µM (active); in assay [7], 3.72 µM (active). Moreover, the Potency entry in assay [2] and in [6] was “inactive” each time.

Turning to `C#CCN(C)CC1=Cc2ccccc2Oc2ccccc21`, the Potency entry in assay [1], in [3], in assay [6], in [8] and in [11] was “inactive” each time.

For `CN(C(Cc1ccc(OS(=O)(=O)c2cccc3cnccc23)cc1)C(=O)N1CCN(c2ccccc2)CC1)S(=O)(=O)c1cccc2cnccc12` (stereo unspecified), the Potency result in assay [9] and in assay [6] was “inactive” each time. The Potency was 18.7 µM (active) in assay [4] and 0.418 µM (active) in assay [5].

As to `CCCCC(C=O)NC(=O)C(CC(C)C)NC(=O)OCc1ccccc1` (stereo unspecified), the Potency result in assay [9], in assay [3], in assay [7] and in assay [10] was “inactive” in each case.

Take `CC(C)(O)CC(=O)NCCn1ccc2ncnc(Nc3ccc(Oc4cccc(C(F)(F)F)c4)c(Cl)c3)c21`: the Potency entry in assay [1] and in assay [8] was “inactive” each time. Also, the Potency in assay [2] is 0.469 µM (active); in [4], 0.372 µM (active); in assay [5] it was 0.743 µM (active); in [6] it was 24.3 µM (active); in assay [11] it was 1.21 µM (active).

Take `Clc1ccc(C2(c3ccc(-c4cn[nH]c4)cc3)CCNCC2)cc1`: the Potency in assay [2] was 23.5 µM (active); in [3], 5.26 µM (active); in assay [4], 18.7 µM (active); in assay [7], 16.6 µM (active); in [10] it was 4.18 µM (active); in assay [11], 24.1 µM (active). Besides, the Potency entry in assay [6] was “inactive”.

With `O=c1[nH]c(=O)n([C@H]2C[C@@H](O)[C@@H](CO)O2)cc1C(F)(F)F`, the Potency in [1] was 7.39 µM (active); in [4], 3.72 µM (active); in assay [5], 3.72 µM (active); in assay [6], 3.06 µM (active); in [7], 18.7 µM (active). Further, the Potency result in assay [8] and in assay [11] was “inactive” each time.
